{"source": "ChEMBL document CHEMBL4888484", "about": "“Replenishing the malaria drug discovery pipeline: Screening and hit evaluation of the MMV Hit Generation Library 1 (HGL1) against asexual blood stage Plasmodium falciparum ,using a nano luciferase reporter read-out” (2022)", "note": "Screen size: about 150,000 compounds; about 540 (0.36%) showed an effect of 50% or more. The sample holds strong results, similar compounds and a random draw of the others, so the mix is not that of the screen."}
{"test_system": "Plasmodium falciparum", "assay": "Primary screen in NF54 nanoGlo assay, in single point, at 2uM, 72h; a lower Z score goes with more inhibition", "assay_type": "functional, Erythrocyte", "conditions": "timepoint 72 hour", "units": {"% Inhibition": "%"}}
{"smiles": "O=C1CCCN1Cc1ncnn1Cc1ccc2c(c1)OCO2", "% Inhibition": -4, "Z score": 0.57}
{"smiles": "COc1cc2cc(NC(C)=N)nc(C)c2cc1OC", "% Inhibition": 15, "Z score": -1.95}
{"smiles": "CCCC(=O)N1CCN(c2cc(-n3cnc(C)c3C)ncn2)CC1", "% Inhibition": -12, "Z score": 1.96}
{"smiles": "COc1cc(CNCCCN2CCOCC2)ccc1OCc1ccc(Cl)cc1", "% Inhibition": 50, "Z score": -4.4}
{"smiles": "CCOc1ccc(NC(=O)C2CCN(c3c(C(=O)N(CC)CC)cnc4snc(C)c34)CC2)cc1", "% Inhibition": 5, "Z score": -0.93}
{"smiles": "O=C(CN1C(=O)c2ccccc2C1=O)NC1CCN(Cc2ccccc2)CC1", "% Inhibition": 4, "Z score": -0.5}
{"smiles": "O=C(O)CN1CCC[C@H](c2nc(-c3ccccc3)c[nH]2)C1", "% Inhibition": -8, "Z score": 0.94}
{"smiles": "Oc1ccccc1-c1cc(-c2ccccc2)c2c(ccc3ccccc32)n1", "% Inhibition": -5, "Z score": 0.64}
{"smiles": "O=C(C[n+]1ccccc1-c1nc(-c2ccc(Cl)cc2)cs1)c1ccccc1", "% Inhibition": -7, "Z score": 1}
{"smiles": "C[C@H](Nc1nc(N2CCCCC2)nc2ccccc12)c1ccccc1", "% Inhibition": 40, "Z score": -5.78}
{"smiles": "O=C(CCC(=O)c1ccc2c(c1)OCCCO2)NCc1ccccc1", "% Inhibition": -7, "Z score": 1.26}
{"smiles": "O=C(NC1CC1C1CCCCC1)N1CCCN(C2CCOCC2)CC1", "note": "(stereo unspecified)", "% Inhibition": -16, "Z score": 1.42}
{"smiles": "N[C@H]1C[C@@H](c2cc(N3CCN(C4CCCCC4)CC3)nc(N3CCCC3)n2)C1", "% Inhibition": 56, "Z score": -8.12}
{"smiles": "CCOC(=O)c1ncc(Cl)c(C#N)c1Cl", "% Inhibition": 50, "Z score": 0.88}
{"smiles": "CN1C[C@]2(CCCN(Cc3ccc(OCC(=O)c4ccccc4)cc3)C2)CCC1=O", "% Inhibition": -5, "Z score": 0.67}
{"smiles": "COc1ccccc1CN1COc2cc3c(cc2C1)OCO3", "% Inhibition": 56, "Z score": -4.75}
{"smiles": "CC(C)c1cc(=O)[nH]c(-n2nc(C3CC3)cc2NC(=O)Cc2ccc(Cl)cc2)n1", "% Inhibition": 74, "Z score": -12.5}
{"smiles": "COc1c[nH]c(C(=O)NC2CCN(Cc3ccccc3)CC2)cc1=O", "% Inhibition": 60, "Z score": -7.68}
{"smiles": "N#C[C@@H](C(=O)NCc1ccccc1)c1nc2ccccc2s1", "% Inhibition": -2, "Z score": 0.39}
{"smiles": "CCC(C(=O)Nc1ccc2c(c1)CN(CCc1ccccc1)C(=O)C(C)O2)c1ccccc1", "note": "(stereo unspecified)", "% Inhibition": -7, "Z score": 0.66}
{"smiles": "CCOc1cccc2c1OC[C@@H](C(=O)N1CCCS1(=O)=O)C2", "% Inhibition": -7, "Z score": 1.2}
{"smiles": "O=C(Cc1ccc2[nH]c(=O)[nH]c2c1)N1CCOC[C@@H]1CC1CCC1", "% Inhibition": 2, "Z score": -0.19}
{"smiles": "Oc1nc(N2CCOC3(CCCC3)C2)ncc1F", "% Inhibition": 55, "Z score": -9.19}
{"smiles": "Cn1c(C(=O)N2CC[C@H](N)C2)ccc1-c1ccccc1Br", "% Inhibition": 0, "Z score": 0.05}
{"smiles": "CCc1nc2cc(N3CCC(C(=O)NCc4cc(F)cc(F)c4)CC3)cnc2nc1CC", "% Inhibition": -5, "Z score": 0.82}
{"smiles": "CC(COC1CCOC1)NC(=O)C1CCC(=O)C(C)C1", "note": "(stereo unspecified)", "% Inhibition": -1, "Z score": 0.21}
{"smiles": "CC1=C(C(=O)NCCC(F)(F)F)Cn2nnnc2N1C", "% Inhibition": 0, "Z score": 0.01}
{"smiles": "CCc1cc2c(N3CC(c4ncc(C5CC5)cn4)C3)ncnc2s1", "% Inhibition": 0, "Z score": -0.06}
{"smiles": "COC(=O)CC(C)NC(=O)CC(C)NC(=O)C1CCCC1", "note": "(stereo unspecified)", "% Inhibition": -9, "Z score": 1.14}
{"smiles": "O=C(NCCc1nccs1)c1n[nH]c2c1CCc1ccccc1-2", "% Inhibition": -9, "Z score": 1.37}
{"smiles": "O=C1N[C@H]2C[C@@H](C(=O)NC[C@H]3O[C@H](CCOc4cc(-c5ccccc5)ccc41)CC[C@@H]3O)N(Cc1ccc3c(c1)OCO3)C2", "% Inhibition": 51, "Z score": -1.36}
{"smiles": "CN(C)c1ncc(CN[C@H]2[C@H](c3ccccc3)C2(C)C)cn1", "% Inhibition": 10, "Z score": -1.13}
{"smiles": "COc1ccccc1CNC(=O)c1cc(C)nc2c(-c3ccc(C)cc3)cccc12", "% Inhibition": 12, "Z score": -1.38}
{"smiles": "CC(C)C(=O)Nc1ccc(-c2cc(-c3ccc(NC(=O)C(C)C)cc3)nc(-c3ccncc3)n2)cc1", "% Inhibition": 38, "Z score": -10.15}
{"smiles": "Cc1sc2ncnc(Nc3ccc4c(c3)OCO4)c2c1C", "% Inhibition": -3, "Z score": 0.37}
{"smiles": "CO[C@@H]1CCC[C@@H]2CN(C(=O)C3(c4ccccc4)CCCC3)C[C@@H]21", "% Inhibition": -4, "Z score": 0.35}
{"smiles": "CC1CN(C(=O)c2cc(F)cc3c(=O)c4cc(F)ccc4[nH]c23)CC(C)O1", "note": "(stereo unspecified)", "% Inhibition": -10, "Z score": 1.65}
{"smiles": "O=C(NCCN1CCCC1)c1ccc2nc(-c3ccc(Cl)cc3)cn2c1", "% Inhibition": 75, "Z score": -6.47}
{"smiles": "COc1ccc(Cl)cc1N(Cc1ccccc1)Cc1ccccc1", "% Inhibition": -2, "Z score": 0.32}
{"smiles": "CCn1nc(C)cc1C(=O)N[C@H]1CC2(CCCCC2)Oc2ccccc21", "% Inhibition": -13, "Z score": 1.49}
{"smiles": "CCN(Cc1noc(C2CCC2)n1)Cc1ccccc1C#N", "% Inhibition": -1, "Z score": 0.12}
{"smiles": "CCc1ccc(CN2CCC[C@H](c3ncc[nH]3)C2)nc1", "% Inhibition": 65, "Z score": -9.74}
{"smiles": "O=C(N[C@H]1CCn2nccc2C1)c1ccc(OC(F)F)cn1", "% Inhibition": -8, "Z score": 0.97}
{"smiles": "CC(O)CC(C)(C)CNC1CCCc2occc21", "note": "(stereo unspecified)", "% Inhibition": 36, "Z score": 0.84}
{"smiles": "CCc1ccccc1S(=O)(=O)NC[C@H](C(=O)O)C(C)C", "% Inhibition": 2, "Z score": -0.45}
{"smiles": "Nc1ncc(C(=O)N2CCC3(CCCCCC3)C2)s1", "% Inhibition": 97, "Z score": -17.77}
{"smiles": "Cc1ccc(NS(=O)(=O)c2cc(-c3nc(C)c(C)s3)sc2C)c(C)c1", "% Inhibition": -5, "Z score": 0.62}
{"smiles": "Cn1c(=O)c2c(-c3ccc(Br)cc3)n(-c3cccc4cccnc34)cc2n(C)c1=O", "% Inhibition": -4, "Z score": 0.72}
{"smiles": "CCCN(CCC)C[C@H](O)COc1c(Cl)cccc1Cl", "% Inhibition": -6, "Z score": 0.67}
{"smiles": "Cc1c(C(=O)NC2CCN(c3ccc(=O)n(C)n3)CC2)cc(-c2ccc(F)cc2)n1C", "% Inhibition": -5, "Z score": 0.6}
{"smiles": "Cc1ccc2c(c1)c(-c1ccccc1)c(-c1ccccc1)n2C[C@@H](O)CNCCCO", "% Inhibition": 1, "Z score": -0.17}
{"smiles": "O=C(Nc1ccc(Cl)c(N2CCCS2(=O)=O)c1)NC1CCOCC1", "% Inhibition": -13, "Z score": 1.52}
{"smiles": "C[C@@H](CNC(=O)C(C)(C)C)c1ccccc1", "% Inhibition": -10, "Z score": 0.9}
{"smiles": "COc1ccc(C(=O)C[n+]2cc(-c3cccc(Br)c3)n(C)c2N)cc1", "% Inhibition": 3, "Z score": -0.43}
{"smiles": "O=C(Cn1cnc(-c2nc(-c3ccccc3)cs2)c1)Nc1ccc(F)cc1", "% Inhibition": -8, "Z score": 0.99}
{"smiles": "CCc1nc(CCNC(=O)Cc2sc(N)nc2C)no1", "% Inhibition": -22, "Z score": 2.33}
{"smiles": "CCCOc1ccc(C2C3C(=O)N(c4cccc5ccccc45)C(=O)C3ON2c2ccccc2)cc1OC", "note": "(stereo unspecified)", "% Inhibition": -14, "Z score": 1.48}
{"smiles": "O=C([C@@H]1CCCN1C1CC1)N1CCC2(CC1)OCCc1ccccc12", "% Inhibition": -14, "Z score": 1.46}
{"smiles": "Cc1nnc(C(C)NC(=O)C2(C)CCCN(C(=O)c3ccccc3)C2)o1", "note": "(stereo unspecified)", "% Inhibition": -7, "Z score": 0.99}
{"smiles": "COc1c[nH]c(C(=O)NC2CCCC2)cc1=O", "% Inhibition": -5, "Z score": 0.85}
{"smiles": "O=C(CCCn1cccn1)NS(=O)(=O)c1ccc2ccccc2c1", "% Inhibition": -7, "Z score": 0.99}
{"smiles": "CCc1ccccc1Nc1c2c(nc3ccccc13)CCCC2", "% Inhibition": 9, "Z score": -1.19}
{"smiles": "CC(C)(C)OC(=O)N1CC2CC1C2C(=O)NCC1CCCO1", "note": "(stereo unspecified)", "% Inhibition": 14, "Z score": -1.67}
{"smiles": "C[C@@H]1CN(c2nc(C(F)F)nc3ccc(F)cc23)C[C@H](C)N1", "% Inhibition": -4, "Z score": 0.64}
{"smiles": "COCCN1CCC[C@@]2(CCN(Cc3cnn(-c4ccc(Cl)cc4)c3)C2)C1", "% Inhibition": -9, "Z score": 1.21}
{"smiles": "COc1cccc(S(=O)(=O)N2CCC(OCCOCc3ccccc3)CC2)c1", "% Inhibition": 40, "Z score": -0.89}
{"smiles": "CN1CCC(N2CCC[C@H]2c2nc(-c3ccc(F)cn3)no2)CC1", "% Inhibition": 15, "Z score": -1.76}
{"smiles": "C=CCN(C)C(=O)NCc1ccc(Br)c(F)c1", "% Inhibition": 2, "Z score": -0.18}
{"smiles": "c1cc(-c2nc3ccccc3o2)cc(-c2nc3ccccc3o2)c1", "% Inhibition": -13, "Z score": 2.52}
{"smiles": "COc1ccc(-c2nc3ccc(Cc4ccc5nc(-c6ccc(OC)cc6)c(-c6ccc(OC)cc6)nc5c4)cc3nc2-c2ccc(OC)cc2)cc1", "% Inhibition": 11, "Z score": -2.21}
{"smiles": "CN(Cc1ncc(-c2ccccc2)o1)c1ccccc1", "% Inhibition": -6, "Z score": 0.5}
{"smiles": "CCc1cc(C(=O)N2CC[C@@]3(CCCN(Cc4cccc(OC)c4)C3)C2)on1", "% Inhibition": -5, "Z score": 0.79}
{"smiles": "CCN1C[C@H](Nc2ncnc3sc(C)cc23)[C@@H](OC)C1", "% Inhibition": -9, "Z score": 1.14}
{"smiles": "CCC(=O)Nc1c(S(=O)(=O)c2ccccc2)c2nc3ccccc3nc2n1[C@@H](C)c1ccccc1", "% Inhibition": -14, "Z score": 1.29}
{"smiles": "NC(=O)N1CCCC(C(=O)N2CCCC2c2ccc(F)c(F)c2)C1", "note": "(stereo unspecified)", "% Inhibition": 0, "Z score": 0.02}
{"smiles": "CN(C)Cc1cc(CN(C)C)c(O)c(CCc2ccccc2)n1", "% Inhibition": 7, "Z score": -1.36}
{"smiles": "COCC(O)CN1CCC(NC2CCCc3cc(F)ccc32)CC1", "note": "(stereo unspecified)", "% Inhibition": 1, "Z score": -0.12}
{"smiles": "COc1ccccc1NC(=O)C1C(=O)NC23CCCCC2C1c1ccccc1O3", "note": "(stereo unspecified)", "% Inhibition": -8, "Z score": 1.04}
